Experimental data reported in PubChem BioAssay (EPA / NIEHS).
Inconclusive results are not listed. Some compounds were tested as several samples or in several runs, with calls that do not always agree. Calls of active or inactive are those of the source. The calls were made as follows: active = hit-call score of the fitted dose curve at least 0.9, where 1 is the maximum; inconclusive = response in the unintended direction; inactive = score below 0.9.

Columns and labels:
[1] = target: Estrogen receptor (Homo sapiens) + Estrogen receptor beta (Homo sapiens) (UniProt P03372+Q92731); test: OT_ER_ERaERb_1440: Odyssey Thera (OT) 24-hour HEK293T Protein-Complementation Assay for Estrogen Receptor-alpha/-beta Homodimer (AID 2283356);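 also: heteromer of ER alpha and ER beta binding domains; hits raise reporter fluorescence and both agonists and antagonists give an increase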
Outline: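 24 h exposure; HEK293T PCA cells with ERα/ERβ LBD fragments; signal rise in nuclear or whole-cell fluorescence over vehicle.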

PGR (gene 5241) = PGR (gene 5241) (UniProt P06401); test: NVS_NR_hPR: NovaScreen (NVS) Nuclear Receptor Binding Assay for human Progestron Receptor (PR) (AID 2283360);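 also: active means loss of bound radioligand signal versus DMSO baseline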
Outline: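 T47D lysate; tritiated or iodinated radioligand; scintillation count at 18 h. DMSO = negative control/baseline. Primary: 25 uM, duplicate. Secondary: concentration series for actives.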

[2] = target: Retinoic acid receptor alpha (Homo sapiens) (UniProt P10276); test: NVS_NR_hRARa_Agonist: NovaScreen (NVS) Nuclear Receptor Binding Assay for human Retinoic Acid Alpha Receptor Agonism (RAR) (AID 2283361)
Outline: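 Cell-free TR-FRET binding readout with extracted receptor protein, read 2 hours after dosing; gain-of-signal fitted relative to DMSO. Screened in duplicate at 25 uM, actives then run in concentration-response.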

[3] = target: Glucocorticoid receptor (Homo sapiens) (UniProt P04150); test: NVS_NR_hGR: NovaScreen (NVS) Nuclear Receptor Binding Assay for human Glucocorticoid Receptor (GR) (AID 2283363);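 also: activity is loss of specific radioligand binding signal relative to DMSO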
Outline: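 Cell-free radioligand displacement assay on extracted human GR, read 16 h after dosing by filter-based scintillation counting. Screened in duplicate at 25 uM, then concentration series for actives; loss of signal versus DMSO baseline.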

[4] = target: Peroxisome proliferator-activated receptor gamma (Homo sapiens) (UniProt P37231); test: NVS_NR_hPPARg: NovaScreen (NVS) Nuclear Receptor Binding Assay for human Peroxisome Proliferator-activated Receptor gamma (PPARg) (AID 2283370)
Outline: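 Extracted receptor protein, cell-free; compound incubated 2 h then fluorescence polarization read. Baseline: DMSO. Actives from 25 uM duplicate screen re-run across concentrations.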

[5] = target: human Dopamine Transporter (DAT), SLC6A3 (gene 6531) (UniProt Q01959); test: NVS_TR_hDAT: NovaScreen (NVS) Transporter Assay for human Dopamine Transporter (DAT) (AID 2283374);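 also: activity means loss of bound radioligand signal relative to DMSO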
Outline: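 Cell-free radioligand displacement binding at human DAT, 1 h after dosing, with filtration and scintillation counting. Primary screen in duplicate at 25 uM, actives then in concentration series. Loss of bound signal versus DMSO scored.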

[6] = target: human Peroxisome Proliferator-activated Receptor alpha (PPARa), PPARA (gene 5465) (UniProt Q07869); test: NVS_NR_hPPARa: NovaScreen (NVS) Nuclear Receptor Binding Assay for human Peroxisome Proliferator-activated Receptor alpha (PPARa) (AID 2283359);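 also: activity means loss of TR-FRET signal versus DMSO baseline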
Outline: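 Cell-free TR-FRET binding assay with extracted PPARα protein, read 1 h after dosing. Primary screen in duplicate at 25 uM, with actives retested in concentration series. Loss of signal versus DMSO.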

[7] = target: human Serotonin Transporter (SERT), SLC6A4 (gene 6532) (UniProt P31645); test: NVS_TR_hSERT: NovaScreen (NVS) Transporter Assay for human Serotonin Transporter (SERT) (AID 2283372)
Outline: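 Radioligand binding to native SERT in human platelet membranes, read by filter-based scintillation counting 1 h after dosing. Primary screen in duplicate at 25 uM; actives followed up in concentration series; loss of signal versus DMSO baseline.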

[8] = system: guinea pig Dopamine Transporter (DAT), gene 100714898; test: NVS_TR_gDAT: NovaScreen (NVS) Transporter Assay for guinea pig Dopamine Transporter (DAT) (AID 2283369);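 also: active compounds lower bound radioligand signal relative to DMSO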
Outline: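 Primary pass: duplicate wells at 25 uM, threshold e.g. 30% inhibition. Follow-up: singleton concentration-response, highest 50 uM. Radioligand binding on guinea pig striatal membranes, 2 h, filtration scintillation detection.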

[9] = target: mouse Estrogen Receptor alpha (Era), Esr1 (gene 13982) (UniProt P19785); test: NVS_NR_mERa: NovaScreen (NVS) Nuclear Receptor Binding Assay for mouse Estrogen Receptor alpha (Era) (AID 2283378);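 also: hit means loss of bound radioligand signal relative to DMSO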
Outline: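 Measurements come from scintillation counting after filtration, taken 18 hours after chemicals were added to a cell-free mouse Era preparation with radioligand. Screening was duplicate at 25 uM, with concurrent positive and negative controls and confirmatory concentration series for actives.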

[10] = target: rat Mineralocorticoid Receptor (MR), Nr3c2 (gene 25672) (UniProt P22199); test: NVS_NR_rMR: NovaScreen (NVS) Nuclear Receptor Binding Assay for rat Mineralocorticoid Receptor (MR) (AID 2283355)
Outline: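 Cell-free radioligand binding to mineralocorticoid receptor from adrenalectomized rat brain supernatant, scintillation counting after 24 h. Primary screen in duplicate at 25 uM; actives retested in concentration series. Loss of specific binding versus DMSO.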

[11] = target: human Thyroid Receptor Alpha (TRa), THRA (gene 7067) (UniProt P10827); test: NVS_NR_hTRa_Antagonist: NovaScreen (NVS) Nuclear Receptor Binding Assay for human Thyroid Receptor Alpha Antagonism (TRa) (AID 2283362);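 also: activity is loss of signal relative to DMSO baseline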
Outline: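 In this biochemical format, receptor protein is dosed with chemical and read after 1 hour via AlphaLISA. Decreases from the DMSO baseline indicate antagonist activity; screening used 25 uM in duplicate before concentration-response confirmation.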

[12] = target: Nuclear receptor subfamily 1 group I member 2 (Homo sapiens) (UniProt O75469); test: NVS_NR_hPXR: NovaScreen (NVS) Nuclear Receptor Binding Assay for human Pregnane X Receptor (PXR) (AID 2283365);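 also: a drop in FRET signal versus DMSO baseline means the compound binds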
Outline: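 Read-out: TR-FRET, human PXR, 2 h post-dosing, cell-free. Loss of signal vs DMSO taken as binding activity; 25 uM primary, concentration series secondary.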

[13] = target: rat Androgen Receptor (AR), Ar (gene 24208) (UniProt P15207); test: NVS_NR_rAR: NovaScreen (NVS) Nuclear Receptor Binding Assay for rat Androgen Receptor (AR) (AID 2283366)
Outline: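 Cell-free radioligand binding on extracts of prostate from testosterone-pretreated rats, read by filter-based scintillation counting 18 h after dosing. Loss of bound signal fitted positively versus DMSO; primary screen in duplicate at 25 uM, actives followed up in concentration series.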

[14] = target: guinea pig Sigma Receptor, Non-selective Binding, SIGMAR1 (gene 100135589) (UniProt Q60492); test: NVS_OR_gSIGMA_NonSelective: NovaScreen (NVS) Nuclear Receptor Binding Assay for guinea pig Sigma Receptor, Non-selective Binding (AID 2283367)
Outline: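 Radioligand displacement on guinea pig brain membranes, read by filter-based scintillation counting 1 h after dosing. Loss of signal versus DMSO; initial duplicate single-point screen at 25 uM, actives followed in concentration series.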

[15] = target: human Adenosine Transporter (Adot), SLC29A1 (gene 2030) (UniProt Q99808); test: NVS_TR_hAdoT: NovaScreen (NVS) Transporter Assay for human Adenosine Transporter (Adot) (AID 2283368)
Outline: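 U937-derived membranes, cell-free radioligand binding, filter scintillation 1 h after dosing. 25 uM duplicate screen; hits (e.g. 30% inhibition) run in concentration-response up to 50 uM; loss of signal versus DMSO.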

[16] = target: rat Serotonin Transporter (SERT), Slc6a4 (gene 25553) (UniProt P31652); test: NVS_TR_rSERT: NovaScreen (NVS) Transporter Assay for rat Serotonin Transporter (SERT) (AID 2283375)
Outline: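 Using rat forebrain membrane SERT, test chemicals compete with a radioligand for 1 hour, and bound counts are taken by filter-based scintillation. Screening starts at 25 uM in duplicate, followed by concentration series for actives.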

Chain of Nuclear receptor subfamily 1 group I member 2 (Homo sapiens) (O75469 whole entry, looked up): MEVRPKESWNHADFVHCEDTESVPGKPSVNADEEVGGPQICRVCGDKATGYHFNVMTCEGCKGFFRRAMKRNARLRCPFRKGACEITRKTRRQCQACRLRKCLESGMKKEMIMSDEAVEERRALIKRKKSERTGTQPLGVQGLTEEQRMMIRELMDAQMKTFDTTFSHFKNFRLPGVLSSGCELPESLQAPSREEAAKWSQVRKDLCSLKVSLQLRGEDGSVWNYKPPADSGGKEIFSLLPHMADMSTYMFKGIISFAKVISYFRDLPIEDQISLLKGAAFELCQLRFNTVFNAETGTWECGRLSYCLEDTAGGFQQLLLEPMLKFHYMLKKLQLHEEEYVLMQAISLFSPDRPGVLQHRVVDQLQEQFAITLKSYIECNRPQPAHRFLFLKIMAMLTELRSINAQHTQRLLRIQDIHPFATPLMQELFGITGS
Chain of Peroxisome proliferator-activated receptor gamma (Homo sapiens) (P37231 whole entry, looked up): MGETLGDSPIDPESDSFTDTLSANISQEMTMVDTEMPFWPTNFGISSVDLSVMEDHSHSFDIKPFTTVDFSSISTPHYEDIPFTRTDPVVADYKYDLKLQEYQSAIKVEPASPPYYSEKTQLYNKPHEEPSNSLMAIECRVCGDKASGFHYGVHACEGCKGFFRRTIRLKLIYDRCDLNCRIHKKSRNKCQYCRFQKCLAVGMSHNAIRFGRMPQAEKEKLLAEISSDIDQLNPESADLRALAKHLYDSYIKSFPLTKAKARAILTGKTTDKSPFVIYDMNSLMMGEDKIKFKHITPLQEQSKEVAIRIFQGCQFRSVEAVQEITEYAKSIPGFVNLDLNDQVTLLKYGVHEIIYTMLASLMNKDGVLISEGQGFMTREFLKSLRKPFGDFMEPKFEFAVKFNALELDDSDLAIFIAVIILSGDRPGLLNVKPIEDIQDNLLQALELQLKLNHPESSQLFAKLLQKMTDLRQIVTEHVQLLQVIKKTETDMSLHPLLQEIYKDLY
Chain of rat Androgen Receptor (AR), Ar (gene 24208) (P15207 whole entry, looked up): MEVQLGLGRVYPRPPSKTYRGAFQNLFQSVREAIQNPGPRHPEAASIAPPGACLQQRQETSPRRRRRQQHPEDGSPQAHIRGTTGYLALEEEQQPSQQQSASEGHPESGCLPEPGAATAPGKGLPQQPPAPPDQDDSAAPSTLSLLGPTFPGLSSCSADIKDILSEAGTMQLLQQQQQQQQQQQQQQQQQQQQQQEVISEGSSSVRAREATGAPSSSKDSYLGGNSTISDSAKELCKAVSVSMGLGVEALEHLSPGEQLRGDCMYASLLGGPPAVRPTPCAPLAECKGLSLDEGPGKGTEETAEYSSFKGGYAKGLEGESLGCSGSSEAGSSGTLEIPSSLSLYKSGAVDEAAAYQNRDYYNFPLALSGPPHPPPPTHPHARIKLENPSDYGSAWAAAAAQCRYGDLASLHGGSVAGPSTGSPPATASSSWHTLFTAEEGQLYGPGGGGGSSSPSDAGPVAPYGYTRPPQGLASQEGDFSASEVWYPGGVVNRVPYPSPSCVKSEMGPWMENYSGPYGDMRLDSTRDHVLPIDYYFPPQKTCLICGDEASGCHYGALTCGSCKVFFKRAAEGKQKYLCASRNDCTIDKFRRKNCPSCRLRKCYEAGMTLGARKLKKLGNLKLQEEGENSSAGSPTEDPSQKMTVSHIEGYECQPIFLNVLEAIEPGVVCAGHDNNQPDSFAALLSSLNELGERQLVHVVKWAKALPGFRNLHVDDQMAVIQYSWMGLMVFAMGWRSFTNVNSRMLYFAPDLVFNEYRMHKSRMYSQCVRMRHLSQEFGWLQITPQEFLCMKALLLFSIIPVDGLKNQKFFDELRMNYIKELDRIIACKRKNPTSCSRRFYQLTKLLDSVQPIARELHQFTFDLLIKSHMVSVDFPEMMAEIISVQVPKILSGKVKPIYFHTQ
Chain of human Dopamine Transporter (DAT), SLC6A3 (gene 6531) (Q01959 whole entry, looked up): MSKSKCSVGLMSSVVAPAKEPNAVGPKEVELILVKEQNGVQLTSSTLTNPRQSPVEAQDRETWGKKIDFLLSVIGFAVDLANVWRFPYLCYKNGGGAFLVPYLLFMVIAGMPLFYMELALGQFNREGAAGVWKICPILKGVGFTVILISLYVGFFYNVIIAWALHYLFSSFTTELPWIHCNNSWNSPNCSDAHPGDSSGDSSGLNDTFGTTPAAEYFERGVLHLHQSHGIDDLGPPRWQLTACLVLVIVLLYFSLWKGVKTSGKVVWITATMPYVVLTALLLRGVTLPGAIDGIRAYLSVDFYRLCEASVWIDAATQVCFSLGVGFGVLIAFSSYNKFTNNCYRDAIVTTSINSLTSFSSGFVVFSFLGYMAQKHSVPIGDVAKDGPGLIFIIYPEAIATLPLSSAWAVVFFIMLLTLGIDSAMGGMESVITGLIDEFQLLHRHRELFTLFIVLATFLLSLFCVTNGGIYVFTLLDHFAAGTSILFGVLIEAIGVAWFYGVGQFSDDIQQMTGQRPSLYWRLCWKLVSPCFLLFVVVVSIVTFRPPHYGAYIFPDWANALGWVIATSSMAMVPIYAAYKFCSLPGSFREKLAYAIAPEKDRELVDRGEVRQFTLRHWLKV
Chain of Estrogen receptor (Homo sapiens) + Estrogen receptor beta (Homo sapiens) (P03372 whole entry, looked up, the tested form may be a part): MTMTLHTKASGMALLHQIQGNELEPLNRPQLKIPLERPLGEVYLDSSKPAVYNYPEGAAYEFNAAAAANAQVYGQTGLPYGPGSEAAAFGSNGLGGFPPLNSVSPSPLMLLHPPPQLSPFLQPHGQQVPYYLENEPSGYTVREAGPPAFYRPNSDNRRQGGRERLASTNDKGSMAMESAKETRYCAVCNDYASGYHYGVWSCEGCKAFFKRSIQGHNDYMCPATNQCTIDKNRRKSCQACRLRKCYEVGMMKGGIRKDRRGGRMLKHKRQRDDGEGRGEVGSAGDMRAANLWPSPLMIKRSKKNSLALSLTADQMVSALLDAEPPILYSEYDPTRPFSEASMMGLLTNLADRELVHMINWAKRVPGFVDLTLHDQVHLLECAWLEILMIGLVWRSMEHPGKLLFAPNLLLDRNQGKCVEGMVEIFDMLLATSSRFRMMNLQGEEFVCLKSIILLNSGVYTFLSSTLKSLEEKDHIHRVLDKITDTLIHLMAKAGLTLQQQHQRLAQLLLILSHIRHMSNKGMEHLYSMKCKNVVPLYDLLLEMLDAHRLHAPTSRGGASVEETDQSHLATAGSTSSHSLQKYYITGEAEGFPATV
Chain of Estrogen receptor (Homo sapiens) + Estrogen receptor beta (Homo sapiens) (Q92731 whole entry, looked up, the tested form may be a part): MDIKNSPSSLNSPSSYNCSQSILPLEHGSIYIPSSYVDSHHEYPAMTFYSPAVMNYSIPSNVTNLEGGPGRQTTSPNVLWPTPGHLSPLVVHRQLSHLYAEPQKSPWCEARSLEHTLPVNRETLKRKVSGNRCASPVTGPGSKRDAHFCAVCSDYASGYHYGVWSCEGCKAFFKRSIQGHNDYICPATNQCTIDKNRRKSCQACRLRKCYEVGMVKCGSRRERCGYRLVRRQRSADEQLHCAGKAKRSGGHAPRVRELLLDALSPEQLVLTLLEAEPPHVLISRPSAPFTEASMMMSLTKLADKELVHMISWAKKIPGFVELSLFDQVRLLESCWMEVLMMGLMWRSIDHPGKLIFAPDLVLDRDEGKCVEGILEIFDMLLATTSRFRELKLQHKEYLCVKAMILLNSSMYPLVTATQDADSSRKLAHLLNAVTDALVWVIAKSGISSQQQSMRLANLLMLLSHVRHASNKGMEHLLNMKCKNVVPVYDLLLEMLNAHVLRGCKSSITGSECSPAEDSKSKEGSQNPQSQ
Chain of human Thyroid Receptor Alpha (TRa), THRA (gene 7067) (P10827 whole entry, looked up): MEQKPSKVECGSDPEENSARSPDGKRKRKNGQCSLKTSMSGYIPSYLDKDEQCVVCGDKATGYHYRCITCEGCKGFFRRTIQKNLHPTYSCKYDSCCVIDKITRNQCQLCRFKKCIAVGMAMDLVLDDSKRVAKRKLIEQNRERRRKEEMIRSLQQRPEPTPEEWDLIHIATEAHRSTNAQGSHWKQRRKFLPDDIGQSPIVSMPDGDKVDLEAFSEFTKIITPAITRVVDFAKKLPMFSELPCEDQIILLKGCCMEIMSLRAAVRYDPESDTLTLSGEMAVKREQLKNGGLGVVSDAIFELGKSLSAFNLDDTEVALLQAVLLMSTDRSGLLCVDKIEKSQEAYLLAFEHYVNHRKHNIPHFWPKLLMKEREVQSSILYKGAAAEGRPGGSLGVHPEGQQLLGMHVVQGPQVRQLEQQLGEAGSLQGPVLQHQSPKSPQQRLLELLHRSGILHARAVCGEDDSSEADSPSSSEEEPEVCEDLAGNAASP
Chain of human Peroxisome Proliferator-activated Receptor alpha (PPARa), PPARA (gene 5465) (Q07869 whole entry, looked up): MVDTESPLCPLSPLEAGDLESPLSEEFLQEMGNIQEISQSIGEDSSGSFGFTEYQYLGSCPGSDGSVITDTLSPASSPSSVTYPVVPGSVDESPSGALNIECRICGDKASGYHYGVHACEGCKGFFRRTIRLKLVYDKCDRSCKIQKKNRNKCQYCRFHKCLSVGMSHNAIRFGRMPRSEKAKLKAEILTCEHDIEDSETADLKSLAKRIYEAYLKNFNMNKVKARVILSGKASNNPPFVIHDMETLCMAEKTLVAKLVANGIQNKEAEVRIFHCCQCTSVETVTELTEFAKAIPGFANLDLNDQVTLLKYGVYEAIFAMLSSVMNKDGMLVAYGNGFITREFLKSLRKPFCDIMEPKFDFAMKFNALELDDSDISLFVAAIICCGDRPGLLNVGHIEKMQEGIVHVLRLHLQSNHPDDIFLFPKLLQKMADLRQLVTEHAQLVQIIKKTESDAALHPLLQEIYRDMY
Chain of human Adenosine Transporter (Adot), SLC29A1 (gene 2030) (Q99808 whole entry, looked up): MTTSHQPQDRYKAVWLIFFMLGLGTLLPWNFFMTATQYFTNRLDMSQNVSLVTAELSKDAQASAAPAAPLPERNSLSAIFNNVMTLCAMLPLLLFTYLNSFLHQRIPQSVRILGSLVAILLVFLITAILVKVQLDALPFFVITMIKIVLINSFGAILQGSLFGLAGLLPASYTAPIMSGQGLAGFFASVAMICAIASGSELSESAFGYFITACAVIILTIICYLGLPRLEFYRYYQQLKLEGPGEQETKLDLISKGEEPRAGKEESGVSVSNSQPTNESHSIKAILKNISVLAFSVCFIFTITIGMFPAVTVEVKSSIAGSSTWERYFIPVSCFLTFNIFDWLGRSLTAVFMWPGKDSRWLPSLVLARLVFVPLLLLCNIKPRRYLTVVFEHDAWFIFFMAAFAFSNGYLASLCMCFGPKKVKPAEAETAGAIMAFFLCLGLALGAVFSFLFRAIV

Compound: Nc1cccc2c(N)cccc12
- outcome [1]: inactive
- outcome (PGR (gene 5241)): inactive
- AC50 [2]: 20.5 µM (active)
- AC50 [3]: 13.4 µM (active)
- outcome [4]: inactive
- AC50 [5]: 6.65 µM (active)

Compound: CCCCCCCCOC(=O)CCCCCCCCC(=O)OCCCCCCCC
- outcome [1]: inactive
- outcome [6]: inactive
- outcome [7]: inactive

Compound: CCCOC(=O)c1ccc(O)cc1
- AC50 [1]: 15.5 µM (active)
- outcome [6]: inactive
- outcome [8]: inactive
- outcome [4]: inactive
- AC50 [5]: 15.3 µM (active)
- AC50 [9]: 25 µM (active)

Compound: CC(C)(C)c1cc(C(C)(C)C)c(O)c(C(C)(C)C)c1
- AC50 [1]: 73.3 µM (active)
- outcome [6]: inactive
- outcome [4]: inactive

Compound: CCC(=C(c1ccc(O)cc1)c1ccc(OCCN(C)C)cc1)c1ccccc1
- outcome [10]: inactive
- outcome [6]: inactive
- AC50 (PGR (gene 5241)): 0.852 µM (active)
- outcome [11]: inactive
- AC50 [12]: 1.85 µM (active)
- outcome [12]: inactive
- AC50 [13]: 3.78 µM (active) [middle of 4 runs]
- AC50 [14]: 0.598 µM (active)
- outcome [15]: inactive
- AC50 [8]: 3.77 µM (active)
- outcome [4]: inactive
- AC50 [5]: 1.48 µM (active)

Compound: CC(=O)CC(C)(C)O
- outcome [1]: inactive

Compound: CC(C)(C)CC(C)(C)c1ccc(O)c(-n2nc3ccccc3n2)c1
- outcome [1]: inactive

Compound: CCCOc1sc(C(=O)N2CCC(c3cc(CN)ccc3F)CC2)c(C)c1Br
- AC50 [15]: 18.8 µM (active)
- AC50 [16]: 23.2 µM (active)

Compound: CCCCCCCCCCCCCC[N+](C)(C)C
- AC50 [16]: 41.5 µM (active)
